# An excerpt weighted towards active compounds, which were near 2.5% of everything screened.
# CHT allo act: CHT positive allosteric modulators, primary screen, cell-based, membrane potential dye, choline EC20. 0.49% of 310,000 active. AID 488977, 2010. CHT-expressing cells; active compounds read high; LV-AA mutant CHT in HEK293 cells. B-score at 10 µM. High affinity choline transporter 1 (Homo sapiens), Q9GZV3;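 active = initial fluorescence not abnormally high and integrated response B-score, plate-corrected, over 3 SD above library mean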
# Target sequence (Q9GZV3 whole entry, looked up): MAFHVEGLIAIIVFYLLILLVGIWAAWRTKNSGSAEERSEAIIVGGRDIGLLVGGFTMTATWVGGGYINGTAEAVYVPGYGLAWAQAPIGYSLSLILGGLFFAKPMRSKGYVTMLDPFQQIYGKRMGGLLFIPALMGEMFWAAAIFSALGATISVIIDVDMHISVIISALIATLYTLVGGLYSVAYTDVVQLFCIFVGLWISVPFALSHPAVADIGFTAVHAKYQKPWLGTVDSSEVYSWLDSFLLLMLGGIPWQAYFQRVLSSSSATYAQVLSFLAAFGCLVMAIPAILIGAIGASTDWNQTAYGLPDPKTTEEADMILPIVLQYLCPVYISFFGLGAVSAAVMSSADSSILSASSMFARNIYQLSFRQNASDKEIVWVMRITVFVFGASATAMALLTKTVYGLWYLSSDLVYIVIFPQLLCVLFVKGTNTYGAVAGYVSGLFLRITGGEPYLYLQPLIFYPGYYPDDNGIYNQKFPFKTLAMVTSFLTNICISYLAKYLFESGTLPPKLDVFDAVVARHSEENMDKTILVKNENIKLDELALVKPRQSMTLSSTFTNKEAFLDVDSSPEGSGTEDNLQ
# TMEM16A act: TMEM16A chloride channel activators or potentiators, primary screen, cell-based, HTS. 0.3% of 340,000 active. HEK293 TMEM16A/YFP-H148Q/I152L, iodide quench fluorescence; active compounds read low. B-score at 10 µM. Anoctamin-1 (Mus musculus), Q8BHY3. AID 623877, 2012;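 active = fluorescence-ratio B-score plate-corrected deviation score at least 3 library SD below zero, with starting fluorescence score within 5 deviations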;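 also: channel opened by trigger with iodide after compound preincubation; score built on the fluorescence ratio of max minus min over baseline; more negative score means more quench and so TMEM16A activation or potentiation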
# ANO1 block: TMEM16A chloride channel inhibitors, primary screen, cell-based, HTS; Anoctamin-1 (Mus musculus), Q8BHY3; HEK293 TMEM16A/YFP iodide influx fluorescence, ionomycin; normalized B-score (activity score, 25-100; higher = stronger inhibition) at 10 µM; 1.2% of 310,000 active; AID 588511, 2011;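 active = ratio plate-corrected score three or more library SD toward inhibition, starting fluorescence score within five deviations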;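 also: score derived from kinetic fluorescence span divided by baseline fluorescence per well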
# CHT block: inhibitors of human choline transporter CHT; High affinity choline transporter 1 (Homo sapiens), Q9GZV3; CHT-expressing cells, membrane potential dye, choline response; active compounds read low; B-score at 10 µM; 0.86% of 310,000 active; AID 488975, 2010;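 active = B-score over 3 SD under the library average, and starting fluorescence ratio not unusually high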;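 also: choline stimulus applied at its EC90 after an EC20 pre-addition; B-score computed on integrated fluorescence ratio after choline addition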
# PKA-R2B act: activators of PKA-R2B holoenzyme, primary screen, biochemical, fluorescence polarization, Cy5-IP20, human; PKA-R2B holoenzyme dissociation; R2B truncated from residue 108, S112A mutant; 0% DMSO only, 100% 113 µM cGMP; activation, % at 11.4 µM; cAMP-dependent protein kinase catalytic subunit beta (Homo sapiens) + cAMP-dependent …; 0.079% of 340,000 active;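 active = activation above a cutoff set at the mean over all compounds plus 3 SD, cut at about 18% in these data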;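 also: higher means more holoenzyme dissociation and a rise in polarization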
# PKA-R1A activ: activators of PKA-R1A holoenzyme, primary screen, biochemical, fluorescence polarization, Cy5-IP20, bovine R1A, mouse PKAc | activation, % at 11.4 µM | cAMP-dependent protein kinase type I-alpha regulatory subunit (Bos taurus) + … | AID 504707, 2011 | PKA-R1A dissociation; scaled: DMSO 0%, 113 µM cGMP 100% | 0.083% of 340,000 active;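 active = percent activation above the mean of all tested compounds plus 3 SD, cut at about 19% in these data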;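 also: higher means more PKAc released from R1A so a rise in polarization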
# TMEM16A reconf: TMEM16A chloride channel inhibitors, confirmation, cell-based, re-confirmation; shares compounds with ANO1 block; HEK293 TMEM16A/YFP-H148Q, iodide quench fluorescence; ionomycin added to raise cell calcium; inhibition, % at 10 µM; 39% of 2,300 active; AID 652189, 2013;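 active = mean duplicate percent inhibition, scaled so buffer wells are 0 and the reference blocker 100, over three buffer SD above buffer mean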
# HEK293 Ca mobil: calcium mobilization in TMEM16A/YFP HEK293 cells, confirmation, counter-screen for TMEM16A inhibitor project; shares compounds with ANO1 block; Fluo4 calcium mobilization; calcium response (% of ionomycin), % at 10 µM; 2% of 2,300 active; AID 652231, 2013;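 active = duplicate-averaged calcium signal over 20% of the ionomycin maximum, relative to buffer baseline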;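 also: each well's signal is peak minus trough fluorescence divided by its pre-addition baseline; 0% = buffer wells and 100% = ionomycin wells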
# Parental YFP cnt: iodide YFP quench changes in parental YFP-HEK293, counter-screen for TMEM16A inhibitor project, cell-based; 2,300 tested, under 10 active; ionomycin; shares compounds with ANO1 block; YFP ratio F(max-min)/F0 at 10 µM;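 active = yellow fluorescent protein signal ratio exceeding the buffer control mean by over 5 SD of those controls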;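 also: ratio is mean of duplicate wells from kinetic YFP trace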
# ClC-1 inh: ClC-1 chloride channel inhibition, selectivity assay for TMEM16A inhibitor project, cell-based, voltage-dependent ClC-1; CHO ClC-1-YFP, iodide influx fluorescence quench; iodide control reads 0, buffer control 100; 2,300 tested, under 10 active; ratio percent, % at 10 µM; shares compounds with ANO1 block; AID 652236, 2013;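 active = duplicate-mean ratio percent above the mean of iodide-only control wells, which defines zero, plus 5 of their SD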;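 also: higher percent means stronger block of ClC-1 iodide influx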
# * hit, by the source's call; i = inactive; / = no result shown.
SMILES,CHT allo act,TMEM16A act,ANO1 block,CHT block,PKA-R2B act,PKA-R1A activ,TMEM16A reconf,HEK293 Ca mobil,Parental YFP cnt,ClC-1 inh
CCN(c1ccccc1)S(=O)(=O)c1cc(C(=O)Nc2cccc(Cl)c2)ccc1F,i,i,100*,i,-14.4,-4.9,i,i,-1.16,-7.0
COCCN(Cc1nc(-c2ccc(-c3ccccc3)cc2)oc1C)C(C)C,i,i,i,i,-16.4,-1.7,/,/,/,/
CC1=CC(C)(C)N2C(=O)C3(SCC(=O)N3c3ccc(F)cc3)c3cc(C)cc1c32 (configuration not stated),i,i,100*,i,-4.3,-3.1,20.0%*,i,-1.17,-8.5
Cc1ccc(OCc2cc(C(=O)NC(C)Cc3cccc(C)n3)no2)cn1 (configuration not stated),i,i,i,i,7.9,2.3,/,/,/,/
CCOc1nc(-c2ccccc2O)nc2ccccc12,i,i,i,i,5.5,-19.0,/,/,/,/
Cc1ccc(NC(=O)c2cccc(Oc3ccc([N+](=O)[O-])cc3)c2)c(C(=O)O)c1,i,i,i,i,-4.8,1.5,/,/,/,/
C=C(C)COc1ccc2c3c(c(=O)oc2c1OCC(=C)C)CCC3,i,i,100*,i,-7.8,-2.3,17.0%*,i,-1.04,-2.5
Cc1nn(C2CCS(=O)(=O)C2)c(C)c1CN(C)C(=O)c1ccc(S(=O)(=O)N(C)C)cc1 (configuration not stated),/,i,/,/,-7.2,-9.1,/,/,/,/
Cc1ccccc1NC(=S)NNC(=O)c1ccoc1C,i,i,100*,i,-2.7,-6.9,i,i,-0.9,-9.0
CCOC(=O)C1CCN(C(=O)c2cccc(NS(=O)(=O)c3ccc(F)c(F)c3)c2)CC1,i,i,i,i,-10.3,6.2,/,/,/,/
CN1C(=O)C(C)(C)c2cc(S(=O)(=O)N3CCN(c4ccccc4)CC3)ccc21,i,i,100*,i,0.3,-6.4,i,i,-1.09,-4.0
COc1ccc(-n2c(SCCC(=O)O)nnc2-c2ccncc2)cc1,i,i,100*,i,6.0,-3.5,i,i,-1.17,2.0
CN1c2ccsc2C(O)=C(C(=S)Nc2ccc(F)c(Cl)c2)S1(=O)=O,i,i,25*,i,5.9,-2.5,21.0%*,i,-1.14,-9.5
CC(NC(=O)c1cccc(N(C)C)c1)c1ccc(-n2ccnc2)cc1 (configuration not stated),i,i,i,i,-3.4,-3.8,/,/,/,/
CCN(CC)Cc1c(C(=O)N/N=C(\C)c2ccncc2)nnn1-c1nonc1N,i,i,i,i,-8.5,-16.3,/,/,/,/
Cc1nn(C)c(Cl)c1NC(=O)OCc1ccc(Cl)cc1Cl,i,i,25*,i,1.7,1.7,i,i,-0.79,-16.5
COc1ccc(CNC(=O)c2ccc(N3CCCC3=O)cc2)cc1,i,i,100*,i,-3.6,3.4,i,i,-1.2,1.5
Fc1ccc(NCc2cccnc2)cc1,i,i,100*,i,0.8,2.7,i,i,-1.16,-2.5
COc1cccc2cc(C(=O)NCCc3c[nH]c4ccccc34)c(=O)oc12,i,i,i,i,-4.1,-5.5,/,/,/,/
O=C(NC(Cc1ccccc1)C(=O)NCc1ccccn1)c1ccco1 (configuration not stated),i,i,25*,i,-16.9,3.0,i,i,-0.999,-2.0
CCCCNc1c([N+](=O)[O-])c(=O)n(C)c2ccccc12,i,i,i,i,0.7,3.9,/,/,/,/
COc1ccc(C2=NS(=O)(=O)N(C)C(C(=O)N3CCc4ccccc4C3)=C2)cc1OC,i,i,25*,i,-5.2,-4.9,25.5%*,i,-0.929,-9.0
CCOc1ncccc1C(=O)N1CCN(S(=O)(=O)c2ccc3c(c2)OCCO3)CC1,/,i,/,/,2.9,3.0,/,/,/,/
O=S(=O)(c1ccsc1)N1CC=C(c2ccccc2)CC1,i,i,i,i,0.6,-11.2,/,/,/,/
Nc1[nH]c2cc([N+](=O)[O-])ccc2c1-c1ccccn1,i,i,i,i,6.0,3.5,21.0%*,i,-0.673,13.0
CC1CN(c2ccccn2)C(C)CN1C(=S)Nc1ccccc1 (configuration not stated),/,i,/,/,-2.4,10.8,/,/,/,/
Cc1nn(Cc2ccc(C(=O)Nc3nc4c(C)cccc4s3)o2)c(C)c1Br,i,i,100*,i,0.2,0.8,i,i,-1.16,5.5
CC(=O)c1ccc(NC(=O)CN2C(=O)/C(=C/C=C/c3ccccc3)SC2=S)cc1,i,i,i,i,4.7,0.6,/,/,/,/
Cc1cc(C)nc(NS(=O)(=O)c2ccc(NC(=O)c3cccs3)cc2)n1,i,i,i,i,-14.2,-2.9,/,/,/,/
CC(C)CCN(C(=S)Nc1cccc(C(F)(F)F)c1)C(C)c1ccccn1 (configuration not stated),i,i,25*,i,-1.0,1.1,i,i,-0.909,-2.5

# Assay outcomes (PubChem BioAssay)
